Measured values published in PubChem BioAssay AID411 (National Center for Advancing Translational Sciences (NCATS), 2006).
Among all 72,000 compounds or so, about 1,600 (2.2%) were called active. For the sample, actives were picked, then their nearest neighbours and some compounds at random. Unmarked numbers belong to inactive results. Calls come from the whole dose curve; as a rule, active = well fitted inhibition curve with a large enough effect; inconclusive = small, poorly fitted or top-dose-only effect; inactive = flat fitted curve, though single readings scatter.

Target: Luciferin 4-monooxygenase (Photinus pyralis) (UniProt P08659)
Experiment: qHTS Assay for Inhibitors of Firefly Luciferase; note: nearly all actives have a fitted effect of over 40% in size
Conditions: purified firefly luciferase, luminescence, 8 min; series mostly up to 57.1 µM; activity change, negative = inhibition: at the top concentration
Description: To aid in the interpretation of high-throughput screening (HTS) results derived from luciferase-based assays, we used quantitative HTS, an approach that defines the concentration-response behavior of each library sample, to profile the ATP-dependent luciferase from Photinus pyralis against more than 72 000 samples. Luciferase (PKLight, Cambrex Corporation) was assayed for its ability to generate light using ATP and luciferin as substrates. The ATP concentration in the assay (10 uM) was within the linear range of enzyme activity for the assay conditions used. See following reference for further details: [1] Auld DS, Southall NT, Jadhav A, Johnson RL, Diller DJ, Simeonov A, Austin CP, Inglese J. Characterization of chemical libraries for luciferase inhibitory activity. J Med Chem. 2008 Apr 24;51(8):2372-86. Auld DS, Zhang YQ, Southall NT, Rai G, Landsman M, Maclure J, Langevin D, Thomas CJ, Austin CP, Inglese J. A Basis for Reduced Chemical Library Inhibition of Firefly Luciferase Obtained from Directed Evolution. J. Med. Chem., 2009, 52 (5), pp 1450#1458 [3] Auld DS, Thorne N, Nguyen DT, Inglese J. A specific mechanism for nonspecific activation in reporter-gene assays. ACS Chem Biol. 2008 Aug 15;3(8):463-70. Auld DS, Thorne N, Maguire WF, Inglese J. Mechanism of PTC124 activity in cell-based luciferase assays of nonsense codon suppression. Proc Natl Acad Sci U S A. 2009 Mar 3;106(9):3585-90. Inglese J, Auld DS, Jadhav A, Johnson RL, Simeonov A, Yasgar A, Zheng W, Austin CP. Quantitative high-throughput screening: a titration-based approach that efficiently identifies biological activities in large chemical libraries. Proc Natl Acad Sci U S A. 2006 Aug 1;103(31):11473-8.
Four uL of substrate mix (final concentration, 50 mM imidazole pH 7.2, 50 mM KCl, 7 mM MgCl2, 10 uM ATP, 0.01% Tween 20, 0.05% BSA) was dispensed into white 1536 well plates. Twenty-three nL of compound was delivered by a pin tool and 2 uL of luciferase detector mix (PKLight, Cambrex) was added. Following 8-minute incubation at ambient temperature, luminescence was measured by a ViewLux (Perkin Elmer) at 5 seconds exposure/plate.
% is set by controls: 0 for no effect and ±100 for the full control effect; potency is the fitted concentration of half-maximal effect.

Sequence of Luciferin 4-monooxygenase (Photinus pyralis) (P08659 whole entry, looked up): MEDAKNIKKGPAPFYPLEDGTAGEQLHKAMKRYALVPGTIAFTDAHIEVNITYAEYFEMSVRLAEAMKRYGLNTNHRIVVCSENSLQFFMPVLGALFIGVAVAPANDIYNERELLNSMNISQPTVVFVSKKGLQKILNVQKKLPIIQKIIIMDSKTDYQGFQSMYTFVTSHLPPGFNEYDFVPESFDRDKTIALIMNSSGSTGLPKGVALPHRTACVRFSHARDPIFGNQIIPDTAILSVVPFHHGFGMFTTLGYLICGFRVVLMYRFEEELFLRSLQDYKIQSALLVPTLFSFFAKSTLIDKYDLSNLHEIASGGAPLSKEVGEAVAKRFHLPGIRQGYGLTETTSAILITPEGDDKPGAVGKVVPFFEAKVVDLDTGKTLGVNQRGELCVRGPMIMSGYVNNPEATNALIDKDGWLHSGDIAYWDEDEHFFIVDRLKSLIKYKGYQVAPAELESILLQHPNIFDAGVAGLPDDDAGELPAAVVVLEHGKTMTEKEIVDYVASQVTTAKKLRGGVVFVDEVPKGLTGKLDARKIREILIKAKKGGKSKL

SMILES | Potency | activity change, negative = inhibition
CC(=O)Cc1nsc(NC(=O)c2csc3c2CCCC3)n1 | – | -7.41%
O=C(CS(=O)(=O)Cc1ccccc1)NCC1CCCO1 (stereo unspecified) | – | 1.3%
CCCCN(C)C(=O)C1CCN(Cc2ccccn2)CC1 | – | -0.416%
O=C(Oc1cccnc1)c1cc2ccccc2oc1=O | – | -3.47%
Cn1c(=NC(=O)c2cnccn2)sc2ccccc21 | 12.6 µM (active) | –
CCOc1ccc(C(C)C)cc1S(=O)(=O)n1nc(C)cc1C | – | 0.916%
O=c1oc2cc(O)ccc2cc1-c1ccc(F)cc1 | – | 4.51%
CCCCc1cc(=O)oc2cc(C)cc(OCc3nn[nH]n3)c12 | – | 3.09%
CC(C)Cc1cc(C(=O)Nc2cc(Br)ccc2O)no1 | 12.6 µM (active) | –
Nc1nc(SCCOc2ccccc2)n[nH]1 | – | -14.9%
c1ccc(-n2ncc3c2ncn2c(C4CCCCC4)nnc32)cc1 | – | 0.168%
CCCC(=O)N1c2ccc(-c3csc(N)n3)cc2CC1C (stereo unspecified) | 12.6 µM (active) | –
O=C(O)CS(=O)c1ccc2c3c(cccc13)C(=O)c1ccccc1-2 (stereo unspecified) | – | -1.48% [at 11.4 µM]
CCOP1(=O)C=C(C(C)(C)C)OC1c1ccc(F)cc1 (stereo unspecified) | – | -0.946%
O=C(c1ccc([N+](=O)[O-])cc1)[C@@H](Br)[C@@H](Br)c1ccnc2ccccc12 | – | -0.655% [at 11.4 µM]
CCc1cc2c(=O)c(-c3ccon3)c(N)oc2cc1OC | 3.98 µM (active) | –
CCOC(=O)c1cc(-c2nnc(-c3cc(OC)c(OC)c(OC)c3)o2)c(C)nc1C | – | 0.0559%
N#CC1=C(N)C(C#N)(C#N)[C@H](c2ccsc2)[C@H]2COCC=C12 | – | 5.37%
COc1ccc(C(=O)Nc2cccnc2)cc1C(=O)Nc1cccnc1 | – | 1.27% [at 25.5 µM]
COc1ccc(C(=O)Nc2nncs2)c(OC)c1 | – | -26.7%
O=C(c1cnn2ccccc12)N1CCc2ccccc21 | 12.6 µM (active) | –
COc1cc(OC)c(C(=O)NC2CCCCCC2)cc1OC | – | -0.721%

SMILES | Potency | activity change, negative = inhibition
CCOC(=O)C1CCN(C(c2cc3cc(C)cc(C)c3[nH]c2=O)c2nnnn2C2CCCCC2)CC1 (stereo unspecified) | – | 3.48%
Cc1nc2cnc(N3CCN(C)CC3)nc2n(CCC#N)c1=O | – | 0.64% [at 11.4 µM]
COc1ccc(Br)c2c1C[C@H](C(=O)O)CC2 | – | 3.64% [at 11.4 µM]
COC(=O)c1sc(NC(=O)c2csc3c2CCCC3)nc1C | 10 µM (active) | –
Clc1ccc(Nc2nc(-c3cccs3)cs2)nc1 | – | 2.83%
O=C(NCc1ccccn1)c1cc2ccccc2oc1=O | – | -11.1%
CCCC(=O)Nc1ccc2c(c1)nc1n2CCSC1 | – | -13.7%
Cn1c2c(c(=O)n(C)c1=O)CN(Cc1ccco1)CN2 | – | 0.895%
COc1ccc(-c2nn(-c3ccccc3)cc2C(=O)Nc2nc(CC(C)=O)ns2)cc1 | – | 1.9%
O=C(Nc1ccc(NC(=O)c2cccs2)cn1)c1ccco1 | 5.01 µM (active) | –
Cc1cc(=O)n2c3c(cccc13)CCC2 | – | 1.64%
CC(=NCC1CCCO1)c1c(O)[nH]c(=O)[nH]c1=O (stereo unspecified) | – | 1.78%
O=c1c(-c2ccc(F)cc2)nc2cncnc2n1-c1ccccc1 | – | 0.918% [at 11.4 µM]
COC(=O)CNS(=O)(=O)c1ccc(Cc2ccc(S(=O)(=O)NCC(=O)OC)cc2)cc1 | – | 2.65%
COc1cccc2sc(Nc3nc(C)c(C(C)=O)s3)nc12 | 5.01 µM (active) | –
Cn1c(=NC(=O)CSCC(=O)N2CCOCC2)sc2ccccc21 | – | 0.14%
COc1ccc(NC2CC(=O)N(C)C2=O)cc1 (stereo unspecified) | – | 2.41% [at 25.5 µM]
COC(=O)[C@@H]1CC[C@H](C)[C@@H](c2ccc(C)cc2)N1C(=O)c1ccc(/C=N\OC[C@@H](O)COCc2ccco2)cc1 | – | -0.535% [at 11.4 µM]
COc1ccc(-c2noc(-c3cccc(OC)c3OC)n2)cc1OC | 6.31 µM (active) | –
Cc1cc(Cl)c(S(=O)(=O)Nc2ccc3c(c2)OCCO3)cc1OCC(N)=O | – | -8.83%
O=C(Nc1ccc(Oc2ccccc2)cc1)c1ccco1 | 15.8 µM (active) | –
C#CC(C)(C)NC(=O)CSc1nc2c(c(=O)n(C)c(=O)n2C)n1CCCC | – | -6.83%

SMILES | Potency | activity change, negative = inhibition
Nc1ccc(-c2nnc(-c3ccc(-c4ccccc4)cc3)o2)cc1 | – | -12.2%
O=C(c1ccc2c(c1)OCCO2)C1CCN(S(=O)(=O)c2cccc(F)c2)CC1 | – | 0.966%
Cc1nn2c3ccccc3nc2n(C)c1=O | – | 0.967%
Cn1c(-c2ccc(C(=O)c3ccccc3)s2)nc2ccccc21 | 2.51 µM (active) | –
Cc1cccc(-n2ncc3c(N4CCc5ccccc54)ncnc32)c1 | – | 0.441%
O=C(NCc1cn2ccsc2n1)Nc1cccc(Cl)c1 | – | 1.2%
O=S(=O)(c1cccs1)N1CCN(Cc2ccccc2)CC1 | – | 0.959%
Cn1c(=NC(=O)CSCC(=O)N2CCCCC2)sc2ccccc21 | – | 1.33%
CCCn1c(=O)c2ccccc2n2c(SCC(=O)/C(C#N)=C(\C)N)nnc12 | – | -0.672%
CC(c1nnc(SCC(=O)Nc2sccc2C#N)n1-c1ccc(Cl)cc1)N(C)C (stereo unspecified) | – | 1.74%
Cc1cnc(NC(=O)CSc2nnc(-c3ccc(Cl)cc3Cl)n2N)s1 | – | -5.3%
O=C(CSc1nc2c(cnn2-c2ccc(F)cc2)c(=O)[nH]1)N1CCCCCC1 | – | 1.33%
O=C1C(C=NCC2CCCO2)=C(O)c2ccccc21 (stereo unspecified) | 15.8 µM (active) | –
CCCCOc1ccc(-c2ncc(C(=O)OCC)c(N)n2)cc1 | – | -1.24%
Oc1ccc(-c2csc(Nc3cccnc3)n2)cc1 | – | -8.52%
O=C(c1ccc(F)cc1)C1CCN(CCCCc2ccccc2)CC1 | – | -0.998%
O=C1C(c2ccccn2)=[N+]([O-])c2ccccc21 | – | -5.6%
O=C(Nc1ccncc1)c1c(F)cccc1F | – | -1.11%
c1ccc(Nc2nc(-c3ccncc3)cs2)nc1 | 7.94 µM (active) | –
O=C(Nc1ccncc1)c1cc2ccccc2o1 | 20 µM (active) | –
Cc1c(S(=O)(=O)O)ccc(N=Nc2c(O)c(C(=O)O)cc3ccccc23)c1Cl | – | -2.84% [at 11.4 µM]
O=C(c1cccc(C(=O)N2CCc3ccccc32)n1)N1CCc2ccccc21 | – | -0.0998%

SMILES | Potency | activity change, negative = inhibition
Cn1c(=O)c2c(n(Cc3ccccc3)c1=O)NC(=O)C2CC(=O)N1CCc2ccccc2C1 (stereo unspecified) | – | 4.38%
COCCNc1ccnc(-c2cccc(NS(C)(=O)=O)c2)n1 | – | 0.411% [at 2.29 µM]
CCOC(=O)c1sc(NC(=O)c2cc(S(=O)(=O)N3CCOCC3)ccc2C)nc1C | – | 1.64%
Cc1cc(Cl)c(S(=O)(=O)NCC2CCCO2)cc1OCC(N)=O (stereo unspecified) | – | 0.983%
Cc1ccc2nc(-c3ccc(SCC(=O)Nc4cc(C)on4)nc3)[nH]c2c1 | 2.51 µM (active) | –
Cc1cc(C)c2c(c1)cc(C)c1nnc(SCC(=O)Nc3cc(C)on3)n12 | – | -0.208%
COc1ccc(N2CCN(C(=O)CSc3ncnc4c3cnn4-c3ccc(OC)cc3)CC2)cc1 | – | -3.13%
CC(C)(C)c1csc(NC2=NS(=O)(=O)c3ccccc32)n1 | 7.94 µM (active) | –
CCCOc1ccc(-c2nc(N)n[nH]2)cc1 | 15.8 µM (active) | –
Cc1nc(SCC(=O)Nc2cc(C)on2)c2c(C)c(C)sc2n1 | – | 1.36%
O=c1c2c(nc3n1CCCCC3)sc1c(O)cccc12 | 15.8 µM (active) | –
CC(=O)c1c(C)n(-c2ccc(N(C)C)cc2)c2ccc(OCC(N)=O)cc12 | – | 1.64%
COc1c(Br)cc2c(C)c(C(=O)N3CCOCC3)oc2c1Br | inactive | –
O=C1OCCC=C1[C@@H](O)CCc1ccccc1 | – | 1.7% [at 11.4 µM]
CCC(=O)Nc1ccc(C(=O)CSc2nnc(CNc3ccc(Cl)cc3)o2)cc1OC | – | -0.26%
COC(=O)c1sc(NC(=O)c2ccc(OC)cc2OC)nc1C | 0.0794 µM (active) | –
O=C(Cn1[nH]c(=O)c2ccccc2c1=O)Nc1cccc(-c2nnc3n2CCCCC3)c1 | – | 1.94%
Nc1ncc(-c2cc3ccccc3oc2=O)s1 | 12.6 µM (active) | –
CCOC(=O)N1CCC(NC(=O)c2cnn3ccccc23)CC1 | – | 2.3%
CCn1nc(C(=O)OCC(=O)N2c3ccccc3CC2C)c2ccccc2c1=O (stereo unspecified) | – | -32.8%
CCC(=O)N1c2ccc(S(=O)(=O)CCC(=O)N3CCN(c4ccccc4)CC3)cc2CC1C (stereo unspecified) | – | -0.787%
O=C(NCCc1ccc2c(c1)OCCO2)c1cc2ccccc2o1 | – | -1.17%

SMILES | Potency | activity change, negative = inhibition
COc1ccccc1OCCOc1ccc(/C=N/n2cnnc2)cc1 | – | -5.09%
COc1cc(-c2nc(-c3ccncc3)no2)cc(OC)c1OC | inactive | –
CC(=O)OCC(=O)[C@@]1(O)CC[C@@H]2[C@H]3CCC4=CC(=O)C=C[C@]4(C)[C@]3(F)[C@@H](O)C[C@@]21C | – | -2.25% [at 25.5 µM]
COc1ccc2c(c1)C=CC1(O2)N(CCO)c2ccccc2C1(C)C (stereo unspecified) | – | -3.19%
Cc1ccc(-n2ncc3c(N4CCN(c5ccc(F)cc5)CC4)ncnc32)c(C)c1 | – | 0.241%
CC(C)=CCC/C(C)=C/CO/N=C1/C[C@@H](O)[C@@H](O)[C@@H]2[C@@H]3C(=O)N(C(C)(C)C)C(=O)[C@H]3CC[C@H]12 | – | 0.109% [at 11.4 µM]
CCCCCC(=O)Nc1ccc2oc(-c3ccncc3)nc2c1 | – | 2.79%
COc1ccc(Cc2nnnn2CC(=O)O)cc1 | – | 2.34%
CN(C)c1ccc(-c2nc(NCCN3CCOCC3)c3ccccc3n2)cc1 | – | -10.7% [at 2.29 µM]
COC(=O)c1sccc1NC(=O)c1csc2c1CCCC2 | – | -1.4%
CC(C)(C)c1ccc(C(=O)CSc2ncn[nH]2)cc1 | 15.8 µM (active) | –
O=S(=O)(Nc1ccccn1)c1ccc(Oc2ccccc2)cc1 | – | -1.02%
Cc1c(NC(=O)Nc2ccccc2Cl)sc(=S)n1C | – | 0.0836%
O=C1CCC(C(=O)Nc2ccc(OC(F)F)cc2)N1 (stereo unspecified) | – | -35%
Cn1c(CNC(=O)C(C)(C)C)nc2ccccc21 | – | 1.81%
COc1ccc(N(C(=O)c2cccnc2)S(=O)(=O)c2ccc3c(c2)n(C)c(=O)n3C)cc1 | – | 3.46%
ClC(Cl)(Cl)C(N1CCN(c2ccccc2)CC1)N1CCN(c2ccccc2)CC1 | – | 2.2% [at 11.4 µM]
O=c1c(-c2ccc(F)c(F)c2)nc2cncnc2n1-c1ccccc1 | – | 1.37% [at 11.4 µM]
